According to the supplement of paper PMC10849652:
Targets with a hit are over-represented here; the source holds about 7,900 in all. About 0.6% of all pairs of compound and target were hits. Unmarked numbers belong to inactive results.

Each target was assayed with COC1=CC=C(C=C1)CN2C=CC3=C2C=C(C=C3)C(=O)NO (assay: log2 fold change, soluble protein after heating vs DMSO (PISA); higher = thermal stabilisation; K562 cells, 10 uM, 30 min; active = over 0.2 and 3.5 SD of the protein, either way, in both replicates (recomputed)).
Method in brief: (§1)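 For each measurement, 10 μM compound was applied for 30 min to K562 cells at 2×10^6 cells/mL. Aliquots were heated for 3 min across 48°C-58°C, pooled, and extracted in PBS with 0.5% NP-40 at 4°C; the supernatant after 21,000xg for 90 min was soluble protein. This was quantified by TMTpro 16plex LC-MS/MS with channel sums equalised, and thermal stability was reported relative to control samples from duplicates, on a log2 fold-change scale.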

Sequence of UniProt Q15910 (Q15910 whole entry, looked up): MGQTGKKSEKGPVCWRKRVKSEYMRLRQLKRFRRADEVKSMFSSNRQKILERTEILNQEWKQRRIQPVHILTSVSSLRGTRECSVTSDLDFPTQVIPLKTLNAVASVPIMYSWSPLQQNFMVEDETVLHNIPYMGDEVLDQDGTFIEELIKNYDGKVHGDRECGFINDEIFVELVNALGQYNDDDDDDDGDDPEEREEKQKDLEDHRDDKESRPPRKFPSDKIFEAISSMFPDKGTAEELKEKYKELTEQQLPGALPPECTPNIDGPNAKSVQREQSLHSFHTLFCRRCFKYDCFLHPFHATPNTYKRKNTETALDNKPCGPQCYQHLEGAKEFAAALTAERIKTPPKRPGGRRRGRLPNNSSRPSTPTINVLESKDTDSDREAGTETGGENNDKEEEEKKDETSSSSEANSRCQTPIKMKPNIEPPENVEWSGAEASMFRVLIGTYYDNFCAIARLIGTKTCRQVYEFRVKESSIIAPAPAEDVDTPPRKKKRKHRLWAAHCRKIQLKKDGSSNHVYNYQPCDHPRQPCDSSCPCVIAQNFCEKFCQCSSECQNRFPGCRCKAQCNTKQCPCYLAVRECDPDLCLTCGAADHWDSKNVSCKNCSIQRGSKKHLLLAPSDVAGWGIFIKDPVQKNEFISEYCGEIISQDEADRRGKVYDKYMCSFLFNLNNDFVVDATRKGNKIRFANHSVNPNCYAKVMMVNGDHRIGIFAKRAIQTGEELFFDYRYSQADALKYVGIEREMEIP
Sequence of UniProt P25774 (P25774 whole entry, looked up): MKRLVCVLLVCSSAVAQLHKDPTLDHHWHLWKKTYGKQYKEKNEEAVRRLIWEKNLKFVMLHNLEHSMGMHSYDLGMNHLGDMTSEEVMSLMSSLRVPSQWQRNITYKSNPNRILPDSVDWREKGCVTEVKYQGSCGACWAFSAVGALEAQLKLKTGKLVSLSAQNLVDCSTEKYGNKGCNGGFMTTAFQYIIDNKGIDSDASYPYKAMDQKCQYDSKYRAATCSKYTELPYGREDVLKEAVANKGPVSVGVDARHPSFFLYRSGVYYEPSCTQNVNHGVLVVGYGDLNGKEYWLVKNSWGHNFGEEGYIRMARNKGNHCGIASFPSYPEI
Sequence of UniProt Q9HBU6 (Q9HBU6 whole entry, looked up): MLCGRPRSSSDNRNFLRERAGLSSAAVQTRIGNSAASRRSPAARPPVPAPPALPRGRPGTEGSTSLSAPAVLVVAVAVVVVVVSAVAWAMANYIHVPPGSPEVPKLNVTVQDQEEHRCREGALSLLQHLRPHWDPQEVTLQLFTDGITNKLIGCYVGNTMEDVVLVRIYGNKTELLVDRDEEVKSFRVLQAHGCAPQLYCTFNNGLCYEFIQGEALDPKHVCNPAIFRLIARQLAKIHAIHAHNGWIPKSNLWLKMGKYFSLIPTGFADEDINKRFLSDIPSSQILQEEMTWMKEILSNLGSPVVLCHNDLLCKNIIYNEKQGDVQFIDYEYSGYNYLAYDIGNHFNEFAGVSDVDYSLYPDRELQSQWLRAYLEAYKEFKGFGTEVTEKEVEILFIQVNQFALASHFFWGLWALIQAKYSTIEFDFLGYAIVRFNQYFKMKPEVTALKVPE
Sequence of UniProt Q9BQI3 (Q9BQI3 whole entry, looked up): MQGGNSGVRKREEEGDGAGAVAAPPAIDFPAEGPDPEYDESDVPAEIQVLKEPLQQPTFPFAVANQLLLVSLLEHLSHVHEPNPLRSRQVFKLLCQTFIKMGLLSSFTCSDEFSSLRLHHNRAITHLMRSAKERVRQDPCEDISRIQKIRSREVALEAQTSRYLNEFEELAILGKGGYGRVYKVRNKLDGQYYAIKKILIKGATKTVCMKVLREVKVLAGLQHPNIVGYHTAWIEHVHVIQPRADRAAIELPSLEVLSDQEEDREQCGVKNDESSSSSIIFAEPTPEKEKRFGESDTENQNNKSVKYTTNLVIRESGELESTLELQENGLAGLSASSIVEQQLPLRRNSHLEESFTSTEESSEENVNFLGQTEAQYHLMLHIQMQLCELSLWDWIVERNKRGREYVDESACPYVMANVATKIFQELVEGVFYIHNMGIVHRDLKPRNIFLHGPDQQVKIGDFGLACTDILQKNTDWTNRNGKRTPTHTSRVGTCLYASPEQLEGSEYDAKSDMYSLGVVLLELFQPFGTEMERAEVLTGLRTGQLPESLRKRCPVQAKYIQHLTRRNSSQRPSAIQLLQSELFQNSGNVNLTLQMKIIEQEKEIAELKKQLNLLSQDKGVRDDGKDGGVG
Sequence of UniProt O60888 (O60888 whole entry, looked up): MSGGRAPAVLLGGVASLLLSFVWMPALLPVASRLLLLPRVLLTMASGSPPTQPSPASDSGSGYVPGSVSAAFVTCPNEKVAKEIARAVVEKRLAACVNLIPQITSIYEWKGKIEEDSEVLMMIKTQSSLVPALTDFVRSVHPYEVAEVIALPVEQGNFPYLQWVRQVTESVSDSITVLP
Sequence of UniProt Q9BV94 (Q9BV94 whole entry, looked up): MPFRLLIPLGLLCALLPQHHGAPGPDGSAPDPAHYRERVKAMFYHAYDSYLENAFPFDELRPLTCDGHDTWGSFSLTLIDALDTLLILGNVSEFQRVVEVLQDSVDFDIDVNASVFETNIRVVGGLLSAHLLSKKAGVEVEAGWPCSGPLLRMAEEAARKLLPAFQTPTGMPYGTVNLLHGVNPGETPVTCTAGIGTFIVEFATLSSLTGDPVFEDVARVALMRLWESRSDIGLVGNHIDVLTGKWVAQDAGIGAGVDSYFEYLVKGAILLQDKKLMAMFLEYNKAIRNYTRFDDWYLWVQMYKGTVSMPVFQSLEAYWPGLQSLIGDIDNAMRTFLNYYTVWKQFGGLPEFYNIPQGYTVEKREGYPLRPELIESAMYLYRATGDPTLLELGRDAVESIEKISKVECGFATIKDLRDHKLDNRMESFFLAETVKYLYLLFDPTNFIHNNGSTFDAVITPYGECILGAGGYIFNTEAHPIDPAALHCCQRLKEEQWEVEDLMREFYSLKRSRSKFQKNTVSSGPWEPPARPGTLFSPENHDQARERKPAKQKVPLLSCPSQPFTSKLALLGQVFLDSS
Sequence of UniProt Q5VYK3 (Q5VYK3 whole entry, looked up): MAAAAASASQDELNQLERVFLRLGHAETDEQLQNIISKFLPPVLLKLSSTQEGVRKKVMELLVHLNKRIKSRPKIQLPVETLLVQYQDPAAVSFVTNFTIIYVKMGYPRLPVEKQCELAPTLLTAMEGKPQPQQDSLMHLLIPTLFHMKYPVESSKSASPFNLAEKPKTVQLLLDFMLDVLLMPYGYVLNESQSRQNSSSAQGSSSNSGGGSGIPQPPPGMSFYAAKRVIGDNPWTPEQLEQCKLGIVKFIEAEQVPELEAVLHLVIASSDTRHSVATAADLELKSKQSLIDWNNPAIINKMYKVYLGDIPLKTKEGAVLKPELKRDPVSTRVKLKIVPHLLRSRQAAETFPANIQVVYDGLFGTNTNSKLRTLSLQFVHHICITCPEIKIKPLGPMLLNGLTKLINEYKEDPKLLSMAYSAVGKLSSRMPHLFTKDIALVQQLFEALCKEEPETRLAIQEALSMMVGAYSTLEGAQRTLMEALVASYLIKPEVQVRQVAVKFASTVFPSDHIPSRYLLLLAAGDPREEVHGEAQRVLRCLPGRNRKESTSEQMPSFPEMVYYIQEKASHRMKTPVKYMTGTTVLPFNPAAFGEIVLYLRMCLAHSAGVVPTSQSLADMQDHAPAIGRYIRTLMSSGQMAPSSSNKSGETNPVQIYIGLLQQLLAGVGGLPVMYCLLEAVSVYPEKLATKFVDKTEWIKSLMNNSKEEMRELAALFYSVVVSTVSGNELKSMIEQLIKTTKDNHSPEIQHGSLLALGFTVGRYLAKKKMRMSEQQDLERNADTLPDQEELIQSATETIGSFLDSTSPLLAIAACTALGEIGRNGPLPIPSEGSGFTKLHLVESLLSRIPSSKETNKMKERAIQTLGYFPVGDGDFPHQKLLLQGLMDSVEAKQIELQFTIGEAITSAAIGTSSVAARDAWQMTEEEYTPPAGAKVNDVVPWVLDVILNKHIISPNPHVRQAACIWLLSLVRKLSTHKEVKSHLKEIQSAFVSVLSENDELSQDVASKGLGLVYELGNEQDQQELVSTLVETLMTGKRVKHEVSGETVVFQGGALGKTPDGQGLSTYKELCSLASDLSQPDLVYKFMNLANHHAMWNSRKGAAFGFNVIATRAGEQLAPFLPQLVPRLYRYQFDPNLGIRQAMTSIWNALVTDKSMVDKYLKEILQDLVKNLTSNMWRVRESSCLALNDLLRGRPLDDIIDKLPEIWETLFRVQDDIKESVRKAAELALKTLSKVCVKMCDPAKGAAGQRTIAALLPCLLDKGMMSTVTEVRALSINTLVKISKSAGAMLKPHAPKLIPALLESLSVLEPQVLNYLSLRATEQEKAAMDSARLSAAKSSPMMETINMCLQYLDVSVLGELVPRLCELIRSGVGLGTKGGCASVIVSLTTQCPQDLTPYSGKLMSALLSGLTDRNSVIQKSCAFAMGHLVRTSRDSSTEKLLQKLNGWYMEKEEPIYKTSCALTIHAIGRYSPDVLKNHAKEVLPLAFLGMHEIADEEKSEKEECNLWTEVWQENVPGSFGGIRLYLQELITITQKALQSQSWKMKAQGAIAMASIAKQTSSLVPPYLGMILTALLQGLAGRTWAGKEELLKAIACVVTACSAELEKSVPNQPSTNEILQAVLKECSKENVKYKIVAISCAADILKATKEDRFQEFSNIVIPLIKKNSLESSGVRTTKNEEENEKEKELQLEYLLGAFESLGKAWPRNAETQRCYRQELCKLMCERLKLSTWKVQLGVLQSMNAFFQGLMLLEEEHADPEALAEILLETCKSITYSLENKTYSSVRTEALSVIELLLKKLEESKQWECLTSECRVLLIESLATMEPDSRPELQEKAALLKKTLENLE
Sequence of UniProt Q96GE9 (Q96GE9 whole entry, looked up): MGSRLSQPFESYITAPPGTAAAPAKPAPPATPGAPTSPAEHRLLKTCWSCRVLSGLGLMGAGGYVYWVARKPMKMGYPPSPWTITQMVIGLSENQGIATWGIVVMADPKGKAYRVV
Sequence of UniProt Q6P3W2 (Q6P3W2 whole entry, looked up): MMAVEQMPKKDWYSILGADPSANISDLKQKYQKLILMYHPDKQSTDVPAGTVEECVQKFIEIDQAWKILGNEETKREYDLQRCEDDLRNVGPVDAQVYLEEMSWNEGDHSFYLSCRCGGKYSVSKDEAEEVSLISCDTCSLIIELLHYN

| Target | log2 fold change |
| --- | --- |
| CTNNB1 (UniProt P35222) | -0.082 |
| EXOSC10 (UniProt Q01780) | 0.593 |
| EXOC4 (UniProt Q96A65) | 0.029 |
| DDX27 (UniProt Q96GQ7) | 0.091 |
| EDC4 (UniProt Q6P2E9) | 0.018 |
| CTSV (UniProt O60911) | -0.006 |
| CYB561A3 isoform 2 (UniProt Q8NBI2) | -0.026 |
| DCP2 (UniProt Q8IU60) | -0.085 |
| ERLIN2 (UniProt O94905) | -0.006 |
| DPYSL2 (UniProt Q16555) | -0.082 |
| ELAC1 (UniProt Q9H777) | 0.022 |
| FAM50A (UniProt Q14320) | -0.019 |
| FAM118A (UniProt Q9NWS6) | 0.213 |
| DIP2A (UniProt Q14689) | -0.097 |
| DNAJC24 (UniProt Q6P3W2) | -0.06 |
| EZH2 isoform 2 (UniProt Q15910) | -0.105 |
| DHRS13 (UniProt Q6UX07) | -0.096 |
| FAM193B (UniProt Q96PV7) | -0.179 |

| Target | log2 fold change |
| --- | --- |
| ECPAS (UniProt Q5VYK3) | 0.004 |
| DMAC1 (UniProt Q96GE9) | -0.121 |
| ELF1 (UniProt P32519) | 0.001 |
| DNAH10 (UniProt Q8IVF4) | 0.574 (active) |
| DOCK8 (UniProt Q8NF50) | 0.475 |
| ERCC6 (UniProt Q03468) | -0.067 |
| ETNK1 (UniProt Q9HBU6) | -0.083 |
| DYNC1I2 isoform 5 (UniProt Q13409) | 0.012 |
| CUX1 isoform 3 (UniProt P39880) | 0.068 |
| CWF19L2 (UniProt Q2TBE0) | 0.003 |
| EIF2S3 (UniProt P41091) | -0.028 |
| CUTA isoform 2 (UniProt O60888) | 0.248 |
| EIF2AK1 (UniProt Q9BQI3) | -0.047 |
| DNAH5 (UniProt Q8TE73) | -0.147 |
| EPHX2 (UniProt P34913) | -0.019 |
| EDEM2 (UniProt Q9BV94) | -0.149 |
| DAXX (UniProt Q9UER7) | 0.248 |
| CTSS (UniProt P25774) | 0.019 |

The targets below were run with CON(C)C(=O)N1N=C(c2cc(F)ccc2F)S[C@@]1(CCCN)c1ccccc1 [filanesib] in the same assay as above.
Method in brief: as §1

| Target | log2 fold change |
| --- | --- |
| CTNNB1 (UniProt P35222) | 0.174 |
| DENND10 (UniProt Q8TCE6) | -0.133 |
| EXOSC10 (UniProt Q01780) | 0.136 |
| EXOC4 (UniProt Q96A65) | 0.009 |
| DEGS1 (UniProt O15121) | -0.048 |
| DDX27 (UniProt Q96GQ7) | 0.278 |
| EDC4 (UniProt Q6P2E9) | 0.106 |
| CTSV (UniProt O60911) | -0.112 |
| CYB561A3 isoform 2 (UniProt Q8NBI2) | -0.073 |
| DCP2 (UniProt Q8IU60) | 0.121 |
| ERLIN2 (UniProt O94905) | 0.039 |
| DPYSL2 (UniProt Q16555) | 0.006 |
| ELAC1 (UniProt Q9H777) | 0.083 |
| FAM50A (UniProt Q14320) | -0.008 |
| FAM118A (UniProt Q9NWS6) | -0.15 |
| DIP2A (UniProt Q14689) | 0.028 |
| DNAJC24 (UniProt Q6P3W2) | 0.199 |
| EZH2 isoform 2 (UniProt Q15910) | -0.113 |
| DHRS13 (UniProt Q6UX07) | 0.298 |
| FAM193B (UniProt Q96PV7) | 0.379 |

| Target | log2 fold change |
| --- | --- |
| ECPAS (UniProt Q5VYK3) | -0.004 |
| DMAC1 (UniProt Q96GE9) | 0.04 |
| ELF1 (UniProt P32519) | 0.028 |
| DNAH10 (UniProt Q8IVF4) | -0.187 |
| DOCK8 (UniProt Q8NF50) | 0.464 |
| ERCC6 (UniProt Q03468) | -0.268 |
| ETNK1 (UniProt Q9HBU6) | -0.172 |
| DYNC1I2 isoform 5 (UniProt Q13409) | 0.003 |
| CUX1 isoform 3 (UniProt P39880) | 0.001 |
| CWF19L2 (UniProt Q2TBE0) | 0.225 |
| EIF2S3 (UniProt P41091) | 0.119 |
| CUTA isoform 2 (UniProt O60888) | 0.108 |
| EIF2AK1 (UniProt Q9BQI3) | 0.014 |
| DNAH5 (UniProt Q8TE73) | -0.061 |
| EPHX2 (UniProt P34913) | -0.096 |
| EDEM2 (UniProt Q9BV94) | -0.03 |
| ELOVL5 isoform 2 (UniProt Q9NYP7) | -0.157 |
| DAXX (UniProt Q9UER7) | 0.008 |
| CTSS (UniProt P25774) | 0.051 |
